The list is not random: actives were taken first. Their share in the collection is about 1.8%.
LYPLA1 counter: LYPLA1 (human) inhibition in PME1 counter-screen; O75608; recombinant LYPLA1, FP-Rh probe fluorescence polarization; inhibition, % at 5.9 µM; 320,000 tested, 0.16% active; AID 2174;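 active means inhibition above the mean of all tested compounds plus 3 SD, set per campaign, cut at about 14% in these data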;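 further: inhibitors block serine hydrolase probe labeling of LYPLA1 so polarization falls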
Fam108B inh: Fam108B inhibition, counter-screen for RBBP9 inhibitors; recombinant Fam108B, FP-Rh probe fluorescence polarization; inhibition, % at 9.51 µM; 300,000 tested, 0.33% active;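 active means inhibition above the screen mean inhibition plus 3 SD, computed separately per campaign, cut at about 18% in these data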;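 further: inhibitors lower polarization as less probe binds the enzyme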
GSTO1 counter: GSTO1 inhibition, counter-screen for RBBP9 inhibitors. P78417. recombinant GSTO1, activity-based probe fluorescence polarization. inhibition, % at 5.96 µM. 300,000 tested, 1.1% active. AID 1974;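 active means inhibition above the campaign mean inhibition plus 3 SD, cut at about 35% in these data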
Target sequence (P78417 whole entry, looked up): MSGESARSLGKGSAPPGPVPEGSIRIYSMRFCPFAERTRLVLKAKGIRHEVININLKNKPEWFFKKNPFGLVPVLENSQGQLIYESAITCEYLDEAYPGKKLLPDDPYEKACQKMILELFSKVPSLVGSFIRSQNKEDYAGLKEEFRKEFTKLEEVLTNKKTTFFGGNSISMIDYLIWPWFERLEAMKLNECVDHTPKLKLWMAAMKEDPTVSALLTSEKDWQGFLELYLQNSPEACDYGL
LYPLA2 counter: blocks human lysophospholipase 2, a PME1 counter-screen; 320,000 tested, 0.38% active; inhibition, % at 5.9 µM; AID 2177; recombinant LYPLA2, FP-Rh probe fluorescence polarization;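 active means inhibition above the screen-wide mean plus 3 SD, limit set per campaign, cut at about 26% in these data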
Target sequence (O95372 whole entry, looked up): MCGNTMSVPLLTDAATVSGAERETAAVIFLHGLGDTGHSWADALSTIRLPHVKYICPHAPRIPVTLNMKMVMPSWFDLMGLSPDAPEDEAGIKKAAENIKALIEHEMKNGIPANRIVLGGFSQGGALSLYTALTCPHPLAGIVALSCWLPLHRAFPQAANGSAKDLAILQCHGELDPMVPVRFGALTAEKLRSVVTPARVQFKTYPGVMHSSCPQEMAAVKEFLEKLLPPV
PME-1 primary: PME-1 (human) inhibition; recombinant PME-1, FP-Rh probe fluorescence polarization; Q9Y570; 320,000 tested, 0.53% active; inhibition, % at 5.9 µM;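 active means inhibition above the campaign mean of all compounds plus 3 SD, cut at about 26% in these data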;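 further: competitive labeling of PME-1 active site by serine hydrolase directed probe; inhibitors block probe labeling so polarization falls and inhibition rises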
PAD4 inh: PAD4 (human) enzyme inhibition | Q9UM07 | recombinant PAD4, RCA probe fluorescence polarization | inhibition, % at 6.36 µM | 330,000 tested, 0.41% active | AID 485272;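 active means percent inhibition above a cutoff equal to the mean of all tested compounds plus 3 SD, cut at about 15% in these data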
GSTO1 inh conf: GSTO1 (human) inhibition, confirmation | shares compounds with GSTO1 counter | recombinant GSTO1, probe fluorescence polarization | inhibition, % at 5.96 µM | 2,400 tested, 54% active;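 active means inhibition above the primary screen's cutoff, its mean inhibition plus 3 SD, cut at about 35% in these data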;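 further: loss of polarization as inhibitors block binding of rhodamine sulfonate ester activity probe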
GSTO1 recomb ABPP: inhibitors of recombinant human GSTO1; shares compounds with GSTO1 counter; gel ABPP SE-Rh probe fluorescence; 130 tested, 30% active; inhibition, % at 1 µM;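 active means inhibition of the enzyme GSTO1 above about 75%, limit read from the data; inactive means inhibition below that limit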
LYPLA1 conf: counter-screen for PME1 inhibitors: confirmation of human LYPLA1 inhibitors. shares compounds with LYPLA1 counter. recombinant LYPLA1, FP-Rh probe fluorescence polarization. inhibition, % at 5.9 µM. 480 tested, 69% active;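 active means mean inhibition across replicates above the hit cutoff set in the primary screen, cut at about 15% in these data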;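 further: loss of FP-Rh probe labeling of LYPLA1 seen as lower polarization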
PAD4 FP conf: PAD4 (human) inhibition, confirmed | shares compounds with PAD4 inh | recombinant PAD4, RCA probe fluorescence polarization | inhibition, % at 6.36 µM | 1,200 tested, 28% active | AID 488796;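 active means mean inhibition across replicates above the hit cutoff set by the earlier primary screen, cut at about 15% in these data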;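 further: inhibitors block active-site labeling by the probe so polarization falls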
Large screens that a line does not name were inactive (follow-up assays come after a bar, where shown).

NC(=O)c1ccc(Oc2ccc(-c3nnco3)cc2)c([N+](=O)[O-])c1	none
Cc1ccc(S(=O)(=O)Nc2cc(Cl)c(O)c3ncccc23)cc1	GSTO1 counter 61.3, PAD4 inh 36.3 | GSTO1 inh conf inactive | PAD4 FP conf inactive
COc1ccc(/C=N/Nc2nc(C)cc(-c3ccccc3)n2)c(OC)c1	none
COCCn1c(N)c(S(=O)(=O)c2cccs2)c2nc3ccccc3nc21	GSTO1 counter 81.0, PAD4 inh 21.9 | GSTO1 inh conf inactive | PAD4 FP conf inactive
O=c1cc(-c2ccccc2)[nH][nH]1	GSTO1 counter 38.1, PAD4 inh 34.7 | GSTO1 inh conf inactive | PAD4 FP conf inactive
Cc1[nH][nH]c(=O)c1C(c1c(C)[nH][nH]c1=O)c1cn(Cc2ccc(F)cc2)c2ccccc12	GSTO1 counter 56.3, PAD4 inh 24.1 | GSTO1 inh conf inactive | PAD4 FP conf inactive
COc1ccc(OC)c(N)c1	GSTO1 counter 45.5, PAD4 inh 38.4 | GSTO1 inh conf inactive | PAD4 FP conf inactive
O=C(CSc1nnc2ccc(-c3ccc(F)cc3)nn12)N1CCCC1	none
Cn1c(-c2ccccc2)c(C#Cc2ccc(N)cc2)c2ccccc21	none (no result: LYPLA1 counter, Fam108B inh, GSTO1 counter, LYPLA2 counter, PME-1 primary)
CC1(C)C=C2C(=NN(c3ccccc3)C(N)=C2C#N)CO1	GSTO1 counter 74.1, PAD4 inh 22.0 | GSTO1 inh conf 87.5 | PAD4 FP conf 55.5
CC1=CC(C)(C)N2C(=O)C(=Nc3ccc(O)cc3)c3cccc1c32	LYPLA1 counter 16.7, GSTO1 counter 96.8, PME-1 primary 44.4, PAD4 inh 25.6 | GSTO1 inh conf inactive | LYPLA1 conf inactive | PAD4 FP conf inactive
O=C1C(N2CCOCC2)=C(n2nnc3ccccc32)C(=O)c2ccccc21	GSTO1 counter 76.5, PAD4 inh 22.8 | GSTO1 inh conf 83.6 | PAD4 FP conf 15.3
CC(Sc1nnc(N)s1)C(=O)NCc1ccc2c(c1)OCO2 (configuration not stated)	none (no result: Fam108B inh, GSTO1 counter)
Cc1sc2ncnc(Sc3ccccc3C(=O)O)c2c1C	none
CC(=O)Nc1ccc(NC(=O)CSc2nnc(-c3ccco3)o2)cc1	none
CCCCN(C(=O)c1cccc(N2C(=O)c3ccccc3C2=O)c1)c1c(N)n(CC(C)C)c(=O)[nH]c1=O	none (no result: Fam108B inh, GSTO1 counter)
O=C(CN1CCOCC1)N/N=C/c1ccco1	none
Cc1ccc(NC2=C/C(=N/S(=O)(=O)c3cccs3)c3ccccc3C2=O)cc1C	none
O=C(CCl)N(c1ccc(Cl)cc1)c1c[nH]c2ccccc12	GSTO1 counter 71.6, PAD4 inh 16.6 | GSTO1 inh conf 82.2 | GSTO1 recomb ABPP inactive | PAD4 FP conf 33.8
CCOc1ccc(C2OC34CCCCC3C(C#N)(C#N)C2(C#N)C(=N)O4)cc1OC (configuration not stated)	LYPLA1 counter 20.9, GSTO1 counter 39.3, PAD4 inh 34.5 | GSTO1 inh conf inactive | LYPLA1 conf inactive | PAD4 FP conf 18.1
COc1ccc(C(=O)c2c(C(F)(F)F)oc3c2C(=O)c2ccccc2C3=O)cc1	GSTO1 counter 63.2, PAD4 inh 30.3 | GSTO1 inh conf 65.7 | PAD4 FP conf 22.1
CC(=O)c1ccc(-c2ccc(/C=C(/Sc3n[nH]c(C)n3)C(=O)O)o2)cc1	none
Oc1ccc(Cl)cc1N=Nc1ccccc1	none
Cc1[nH][nH]c(=O)c1C(c1c(C)[nH][nH]c1=O)c1cn(Cc2ccc(Cl)c(Cl)c2)c2ccccc12	GSTO1 counter 66.3, PAD4 inh 33.5 | GSTO1 inh conf 55.8 | PAD4 FP conf inactive
